From PubChem BioAssay
Measured potencies and affinities stand elsewhere. Records with an inconclusive call do not appear. Active and inactive are the calls of the source. Unless noted, no rule for the calls is given here.

Columns and labels:
[1] = RMG-1 ovarian cancer cell viability loss – cherry-pick, dose response (AID 687029;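 active = signal drop whose fitted half-maximal concentration is at most twice the top valid dose, in every test run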;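 also: cells exposed to compound for 96 hours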)
[2] = IOSE-T80 viability loss, PAX8-independent line – cell-based, cherry-pick, selectivity assay for PAX8 inhibitor project, dose response (AID 687032;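 active = fitted half-maximal concentration for viability loss no higher than twice the top valid dose, in every repeat run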;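 also: cells exposed to compound for 96 h before reading; 0% = neutral control wells and -100% = 2 µM mitoxantrone kill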)
[3] = CMV-driven luciferase expression suppression in HEK293 – cell-based, luminescence, dry powder, counter-screen for Pax8 inhibitor project, dose response (AID 743020;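 active = signal-lowering compounds whose fitted half-maximal concentration is at or below twice the top tested dose in every run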;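 also: HEK293 cells stably expressing the CMV luciferase reporter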)
[4] = general cell-killing toxicity readout – plate reader, dry powder samples, cytotoxicity control for PAX8 inhibitor project, dose response (AID 743021)
[5] = IGROV1 cell killing – plate reader, dry powder samples, PAX8 inhibitor project, dose response (AID 743043);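 also: more negative means fewer viable cells or more cytotoxicity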
[6] = toxicity toward immortalized ovarian surface epithelium – cell-based, plate reader, dry powder samples, cytotoxicity control for PAX8 inhibitor project, dose response (AID 743045);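 also: 0% = neutral control median and -100% = positive control median; more negative values mean more cell killing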
[7] = A2780 cell killing – plate reader, dry powder samples, cytotoxicity control, dose response (AID 743046);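 also: 0% = neutral control wells and -100% = cytotoxic reference compound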
[8] = OVCAR8 cell viability loss – plate reader, dry powder samples, PAX8 project, dose response (AID 743197)
[9] = OVCAR-3 cell viability loss – plate reader, dry powder samples, PAX8 inhibitor project, dose response (AID 743044); details: max activity: at 35 µM, stronger effect = lower value unless noted

Measured: max activity

C[C@@H]1CN([C@H](C)CO)C(=O)c2cc(NC(=O)Nc3ccc(C(F)(F)F)cc3)ccc2O[C@@H](C)CCCCO[C@H]1CN(C)S(=O)(=O)c1ccccc1
not listed: [9]
inactive: all other assays above

COc1ccc(CN(C)C[C@@H]2OCCCC[C@H](C)Oc3ccc(NC(=O)Nc4ccc(C(F)(F)F)cc4)cc3C(=O)N([C@H](C)CO)C[C@@H]2C)cc1
not listed: [9]
inactive: all other assays above

C[C@@H]1CCCCO[C@@H](CN(C)Cc2ccc(C(F)(F)F)cc2)[C@H](C)CN([C@@H](C)CO)C(=O)c2cc(NC(=O)Nc3ccc(F)cc3)ccc2O1
not listed: [9]
inactive: all other assays above

C[C@H]1CN([C@@H](C)CO)C(=O)c2c(c3ccccc3n2C)-c2ccccc2CO[C@@H]1CN(C)S(=O)(=O)c1ccsc1
not listed: [7] | [9]
inactive: all other assays above

C[C@@H]1CCCCO[C@@H](CN(C)S(=O)(=O)c2ccc(Cl)cc2)[C@H](C)CN([C@@H](C)CO)C(=O)c2cc(N(C)C)ccc2O1
not listed: [9]
inactive: all other assays above

C[C@@H]1CCCCO[C@H](CN(C)Cc2ccccc2)[C@H](C)CN([C@@H](C)CO)C(=O)c2cc(NC(=O)Nc3ccc(C(F)(F)F)cc3)ccc2O1
not listed: [6] | [9]
inactive: all other assays above

Cc1cccc(S(=O)(=O)N2CC[C@@H]3[C@H]2c2cc(C4=CCCCC4)ccc2N[C@@H]3CO)c1
inactive: [1] | [2] | [3] | [4] | [9] 9.72% [at 4.2 µM, stronger effect = lower value] | [6]

COc1ccc(-c2ccc3c(c2)[C@H]2[C@H](CCN2S(=O)(=O)c2ccc(OC)cc2)[C@@H](CO)N3C)cc1
not listed: [6] | [8] | [9]
inactive: all other assays above

C[C@@H]1CN([C@H](C)CO)C(=O)c2cc(NS(=O)(=O)c3ccc(Cl)cc3)ccc2O[C@@H](C)CCCCO[C@H]1CN(C)S(=O)(=O)c1ccc(F)cc1
inactive: [1] | [2] | [3] | [4] | [9] 26.2% [at 1 µM, stronger effect = lower value] | [6]

Cc1ccc(S(=O)(=O)Nc2ccc3c(c2)C(=O)N([C@H](C)CO)C[C@@H](C)[C@@H](CN(C)Cc2ccc4c(c2)OCO4)OCCCC[C@@H](C)O3)cc1
not listed: [7] | [9]
inactive: all other assays above

O=S(=O)(c1ccccc1F)N1CC[C@H]2[C@H](CO)Nc3ccc(C4=CCCCC4)cc3[C@H]21
not listed: [6] | [8] | [9]
inactive: all other assays above

C[C@@H]1CN([C@H](C)CO)C(=O)c2cc(NC(=O)Nc3ccc(F)cc3)ccc2O[C@@H](C)CCCCO[C@H]1CN(C)C(=O)NC1CCCCC1
not listed: [9]
inactive: all other assays above

O=C(C[C@@H]1CC[C@@H]2[C@H](COC[C@@H](O)CN2S(=O)(=O)c2cccc(Cl)c2)O1)Nc1ccc(-c2ccccc2)cc1
not listed: [9]
inactive: all other assays above

COc1ccc(S(=O)(=O)Nc2ccc3c(c2)C(=O)N([C@@H](C)CO)C[C@@H](C)[C@@H](CN(C)Cc2ccc(C(F)(F)F)cc2)OCCCC[C@@H](C)O3)cc1
not listed: [6] | [8] | [9]
inactive: all other assays above

Cc1ccc(-c2ccc([C@H]3[C@@H](CO)N4CCCCN(C(=O)Nc5cccc(F)c5)C[C@H]34)cc2)cc1
not listed: [7] | [9]
inactive: all other assays above

COc1cccc(S(=O)(=O)N2CCCCN3[C@@H](CO)[C@@H](c4ccc(C#CCC(C)C)cc4)[C@@H]3C2)c1
not listed: [9]
inactive: all other assays above

C[C@@H]1CCCCO[C@H](CN(C)Cc2ccc(C(F)(F)F)cc2)[C@H](C)CN([C@@H](C)CO)C(=O)c2cc(NC(=O)c3ccccc3)ccc2O1
not listed: [6] | [8] | [9]
inactive: all other assays above

C[C@@H]1CN([C@H](C)CO)C(=O)c2cc(NS(=O)(=O)c3ccc(Cl)cc3)ccc2O[C@@H](C)CCCCO[C@@H]1CN(C)Cc1ccc(Cl)c(Cl)c1
not listed: [7] | [9]
inactive: all other assays above

C[C@H](CO)N1C[C@H](C)[C@H](CN(C)Cc2ccc(Cl)c(Cl)c2)OCCCC[C@H](C)Oc2ccc(NS(=O)(=O)c3ccc(F)cc3)cc2C1=O
not listed: [9]
inactive: all other assays above

C[C@@H]1CN([C@H](C)CO)C(=O)c2cc(NS(=O)(=O)c3cccs3)ccc2O[C@@H](C)CCCCO[C@@H]1CN(C)Cc1ccc(C(F)(F)F)cc1
not listed: [9]
inactive: all other assays above

COc1cccc(-c2ccc3c(c2)[C@H]2[C@H](CCN2C(=O)NC2CCCCC2)[C@@H](CO)N3C)c1
not listed: [7] | [9]
inactive: all other assays above

Cc1cccc(S(=O)(=O)N2CC[C@@H]3[C@H](CO)N(C)c4ccc(-c5ccc(C#N)cc5)cc4[C@@H]32)c1
not listed: [9]
inactive: all other assays above

C[C@@H]1CN([C@H](C)CO)C(=O)c2cccc(NC(=O)Nc3cccc4ccccc34)c2O[C@H]1CN(C)C(=O)Nc1ccc(C(F)(F)F)cc1
not listed: [9]
inactive: all other assays above

O=C(Nc1ccc(F)cc1)N[C@H]1CC[C@H](CCNC(=O)c2cc(Cl)cc(Cl)c2)O[C@H]1CO
not listed: [9]
inactive: all other assays above

COc1ccccc1S(=O)(=O)N1CC[C@H]2[C@@H](CO)N(C)c3ccc(-c4ccc(C#N)cc4)cc3[C@H]21
not listed: [7] | [9]
inactive: all other assays above

COc1ccc2c3c(n(C)c2c1)[C@@H](CO)N(C(=O)Nc1ccc(F)cc1)CC31CCN(S(=O)(=O)c2cccc(C)c2)CC1
not listed: [9]
inactive: all other assays above

C[C@@H]1CN([C@@H](C)CO)C(=O)Cc2cc(NC(=O)Nc3ccc(C(F)(F)F)cc3)ccc2O[C@H]1CN(C)C(=O)NC1CCCCC1
not listed: [9]
inactive: all other assays above

O=C(C[C@@H]1C[C@@H]2c3cc(NC(=O)Cc4ccncc4)ccc3O[C@@H]2[C@H](CO)O1)NCc1ccc(-c2ccccc2)cc1
not listed: [9]
inactive: all other assays above

CC(C)NC(=O)N(C)C[C@H]1OCCCC[C@H](C)Oc2ccc(NC(=O)Nc3ccc(C(F)(F)F)cc3)cc2C(=O)N([C@H](C)CO)C[C@@H]1C
not listed: [9]
inactive: all other assays above

C[C@H](CO)N1C[C@H](C)[C@@H](CN(C)Cc2ccc(C(F)(F)F)cc2)OCCCC[C@H](C)Oc2ccc(NC(=O)Cc3ccccc3)cc2C1=O
not listed: [9]
inactive: all other assays above

C[C@@H]1CN([C@H](C)CO)C(=O)c2cc(NS(=O)(=O)c3cccs3)ccc2O[C@@H](C)CCCCO[C@H]1CN(C)Cc1ccc(Cl)c(Cl)c1
not listed: [9]
inactive: all other assays above

CC(C)(C)S(=O)N1Cc2cc(C(=O)NCCCN3CCOCC3)nc(-c3cccc(C#CCC4CCCC4)c3)c2[C@@H]1CCO (some centres not stated)
not listed: [7] | [9]
inactive: all other assays above

C[C@@H]1CN([C@@H](C)CO)C(=O)c2cc(NS(=O)(=O)c3cccs3)ccc2O[C@@H](C)CCCCO[C@H]1CN(C)Cc1ccc(C(F)(F)F)cc1
not listed: [9]
inactive: all other assays above

C[C@H]1CN([C@@H](C)CO)C(=O)Cc2cc(NC(=O)Nc3ccc(F)cc3)ccc2O[C@H]1CN(C)Cc1ccc(Cl)c(Cl)c1
not listed: [9]
inactive: all other assays above
